Screening results as filed in PubChem BioAssay.
Sfp PPTase inh: blocks B. subtilis Sfp PPTase activity | Biochemical Sfp PPTase activity, qHTS | Potency, µM, inactives show largest response in the series, negative = inhibition, actives largely listed as inhibitors | 3.5% of 310,000 active;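 also: the enzyme is Sfp with the accession as filed and its product quenches rhodamine fluorescence; 0% = enzyme reaction without inhibitor and -100% = no enzyme wells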
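Fluorescence-quenching assay: 15 nM Sfp-PPTase preincubated 15 min at room temperature with compound, then 5 uM rhodamine-CoA and 12.5 uM BHQ-2-labelled YbbR peptide added. Fluorescence (ex 525/em 598 nm) read at start and after 30 min; difference gives rate.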
PLK1 PBD block: PLK1 (human) polo-box domain binding inhibition; P53350; Plk1 PBD binding of FITC phosphopeptide, fluorescence polarization; Potency, µM, inactives show max response, negative = inhibition, most hits filed as inhibitors; 2.8% of 360,000 active; AID 720504; also: series mostly up to about 57 µM; % is scaled to controls: 0 for no effect and ±100 for the full control effect; nearly all actives have a fitted effect of over 65% in size
JMJD2A Tudor: JMJD2A Tudor domain (human) inhibition; O75164; AlphaScreen JMJD2A-Tudor / H3K4me3 peptide binding; Potency, µM (highest dose often 114 µM), without a hit: at the top dose activity change, negative = inhibition, actives largely listed as inhibitors; 4.4% of 390,000 active; AID 504339; also: % is scaled to controls: 0 for no effect and ±100 for the full control effect; nearly all actives have a fitted effect of over 50% in size
Target sequence (O75164 whole entry, looked up, the tested form may be a part): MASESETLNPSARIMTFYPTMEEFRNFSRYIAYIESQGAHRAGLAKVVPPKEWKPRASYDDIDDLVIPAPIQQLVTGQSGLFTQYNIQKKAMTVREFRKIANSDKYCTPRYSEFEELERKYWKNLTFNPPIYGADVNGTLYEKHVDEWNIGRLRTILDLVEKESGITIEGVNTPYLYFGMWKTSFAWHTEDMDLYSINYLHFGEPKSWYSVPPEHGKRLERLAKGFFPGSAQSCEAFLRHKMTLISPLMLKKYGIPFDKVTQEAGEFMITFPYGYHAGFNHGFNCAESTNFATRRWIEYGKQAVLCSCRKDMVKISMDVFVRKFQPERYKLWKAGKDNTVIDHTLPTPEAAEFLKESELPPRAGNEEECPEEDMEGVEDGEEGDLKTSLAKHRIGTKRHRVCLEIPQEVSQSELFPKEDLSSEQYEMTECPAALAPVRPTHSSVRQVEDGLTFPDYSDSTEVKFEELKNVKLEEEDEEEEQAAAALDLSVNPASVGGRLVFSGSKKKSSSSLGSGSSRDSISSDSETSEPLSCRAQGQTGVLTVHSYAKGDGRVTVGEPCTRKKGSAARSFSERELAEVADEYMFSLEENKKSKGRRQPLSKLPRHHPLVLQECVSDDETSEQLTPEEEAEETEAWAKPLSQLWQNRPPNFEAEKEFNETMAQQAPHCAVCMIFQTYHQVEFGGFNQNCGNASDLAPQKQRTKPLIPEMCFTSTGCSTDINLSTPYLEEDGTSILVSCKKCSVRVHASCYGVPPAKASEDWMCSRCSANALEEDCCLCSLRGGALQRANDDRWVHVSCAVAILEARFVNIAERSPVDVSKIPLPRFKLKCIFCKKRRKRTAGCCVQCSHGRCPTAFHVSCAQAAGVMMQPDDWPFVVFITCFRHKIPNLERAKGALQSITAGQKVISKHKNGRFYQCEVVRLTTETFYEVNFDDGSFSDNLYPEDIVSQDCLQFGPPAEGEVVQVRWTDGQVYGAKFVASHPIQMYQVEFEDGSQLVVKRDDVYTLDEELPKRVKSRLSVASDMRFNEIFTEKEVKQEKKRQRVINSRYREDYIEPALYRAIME
BAZ2B block: blocks human BAZ2B; AlphaScreen BAZ2B-H3K14Ac peptide displacement; AID 504333; 4.4% of 360,000 active; Potency, µM (top dose mostly 114 µM), for inactives: at the top dose activity change, negative = inhibition, usual class: inhibitors; Q9UIF8; also: % is scaled to controls: 0 for no effect and ±100 for the full control effect; nearly all actives have a fitted effect of over 60% in size
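AlphaScreen displacement of biotin-H3(5-23)K14Ac peptide (50 nM final) from BAZ2B (50 nM final) in PBS pH 7.4, 0.01% Tween-20; complex preformed 30 min RT, then compounds (top 110 uM) 30 min RT, beads 20 min dark.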
HP1b chromo inh: HP1-beta chromodomain-methylated histone interaction inhibition; P83916; AlphaScreen HP1-beta / biotin-H3K9me3 peptide binding; Potency, µM (titrated, usually from 114 µM), for the others: at the top dose activity change, negative = inhibition, actives largely listed as inhibitors; 0.56% of 390,000 active; also: nearly all actives have a fitted effect of over 70% in size
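HP1-beta protein (50 nM final) preincubated 30 min at room temperature with biotinylated H3(1-18)K9me3 peptide (50 nM) in PBS pH 7.4, 0.01% Tween-20, then compound added for 30 min. AlphaScreen streptavidin donor/nickel chelate acceptor beads (10 ug/mL final), 30 min dark, luminescence read.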
G9a inh: inhibitors of human histone lysine methyltransferase G9a | Q96KQ7 | G9a H3K9 monomethylation, AlphaScreen, 2 h | Potency, µM (doses to about 102 µM), without a hit: top-dose activity, negative = inhibition, most hits filed as inhibitors | 8.8% of 350,000 active | AID 504332; also: % is scaled to controls: 0 for no effect and ±100 for the full control effect; nearly all actives have a fitted effect of over 75% in size
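Using a bead-based AlphaScreen, monomethylated H3K9 product from 2 h room-temperature reactions (G9a 20 nM, peptide 500 nM, SAM 20 uM) was detected with 0.5 ug/mL rabbit anti-H3K9me1 antibody.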
* marks the source's active call; other numbers are inactive results; [ ] = remark or other dose. An excerpt weighted towards active compounds, which were near 12% of everything screened. Calls follow the shape of the dose curve; as a rule, active = well fitted curve in the direction sought with a large enough effect; inconclusive = small, poorly fitted or top-dose-only effect, or another doubt; inactive = no such curve, though single readings can be large; an effect the other way counts as inactive or inconclusive. Potency is read from the fitted curve at half-maximal effect.

Screening COc1ccc(OCCCC(=O)Nc2nc(-c3ccccn3)cs2)cc1 returned Sfp PPTase inh 40µM*, PLK1 PBD block 27µM*, JMJD2A Tudor -33%, BAZ2B block 50µM*, HP1b chromo inh -13% and G9a inh inconclusive.
O=C(O)c1cccc(N/N=C/c2ccc(-c3ccccc3)cc2)c1 was read as Sfp PPTase inh -10%, PLK1 PBD block inconclusive, JMJD2A Tudor -29%, HP1b chromo inh 15% and G9a inh 25µM*.
Screening CCc1nc2sc3c(N4CCCCC4)ncnc3c2c2c1CCCC2 returned JMJD2A Tudor 3%, BAZ2B block -1%, HP1b chromo inh 31% and G9a inh 0%[59 µM].
`C#CCOCCOCCOCCNc1nc(N2CCN(C(=O)[C@H](C)n3cc(CCCN=C(N)N)nn3)CC2)nc(N2CCN(C(=O)[C@H](C)n3cc(CCCN=C(N)N)nn3)CC2)n1` gave Sfp PPTase inh 8%, PLK1 PBD block -3%, JMJD2A Tudor -21%, BAZ2B block -6%, HP1b chromo inh 48% and G9a inh 79µM*.
Screening Cc1cc(=O)c(C(=O)O)cn1Nc1ccc(F)cc1 returned Sfp PPTase inh -8%, PLK1 PBD block -5%, JMJD2A Tudor 50µM*, BAZ2B block inconclusive, HP1b chromo inh -11% and G9a inh inconclusive.
Screening O=[N+]([O-])c1ccccc1S(=O)(=O)N1CCN(Cc2cc3c(cc2O)OCO3)CC1 returned Sfp PPTase inh 3%, PLK1 PBD block inconclusive, JMJD2A Tudor inconclusive, HP1b chromo inh -5% and G9a inh 2.5µM*.
CC(=O)NCCN=C(C)c1sc2ccccc2c1O was read as Sfp PPTase inh -14%, PLK1 PBD block -12%, JMJD2A Tudor -23%, BAZ2B block -6%, HP1b chromo inh -5% and G9a inh 18µM*.
`CC1(C)CC2(CC(c3ccccc3F)c3ccc(O)c(O)c3O2)NC(=S)N1` (stereo unspecified) gave Sfp PPTase inh 8.9µM*, PLK1 PBD block 19µM*, JMJD2A Tudor 40µM*, BAZ2B block 45µM* and HP1b chromo inh inconclusive.
Screening COc1ccc(C(=O)N/N=C/c2cc(Br)ccc2O)cc1OC returned Sfp PPTase inh 11%, PLK1 PBD block -7%, JMJD2A Tudor -19%, BAZ2B block -14% and HP1b chromo inh inconclusive.
For Cc1ccc(N2C(=O)c3ccccc3C2C(=O)c2cc(C)ccc2O)cc1 (stereo unspecified) the results were Sfp PPTase inh inconclusive, PLK1 PBD block -5%, JMJD2A Tudor inconclusive, BAZ2B block -12%, HP1b chromo inh inconclusive and G9a inh 7.9µM*.
For CCOc1ccc(C(=O)/C=C/Nc2ccc(S(=O)(=O)Nc3onc(C)c3C)cc2)cc1 the results were Sfp PPTase inh inconclusive, PLK1 PBD block -27%, JMJD2A Tudor -23%[57.1 µM], BAZ2B block inconclusive, HP1b chromo inh -11% and G9a inh 1.6µM*.
Screening CN(C)c1ccc(CN(Cc2ccco2)C(=O)c2ccc(C(C)(C)C)cc2)cc1 returned JMJD2A Tudor 13µM*, BAZ2B block 11µM*, HP1b chromo inh inconclusive and G9a inh 11µM*.
`CCC(c1nnnn1-c1ccc2c(c1)OCCO2)N1CCN(c2ccc(F)cc2)CC1` (stereo unspecified) gave PLK1 PBD block 2%.
COc1ccccc1N1CCN(CCCCOc2cccc3ccccc23)CC1 was read as Sfp PPTase inh -18%, PLK1 PBD block 4%, JMJD2A Tudor inconclusive, BAZ2B block 35µM*, HP1b chromo inh -19% and G9a inh 45µM*.
For COC(=O)CSc1nc(N)c2c3c(sc2n1)CCCC3 the results were Sfp PPTase inh -15%, PLK1 PBD block -22%, JMJD2A Tudor 5%, BAZ2B block 6%, HP1b chromo inh 41% and G9a inh inconclusive.
Screening CC(=O)Nc1ccc(N=Nc2c(C)[nH]n(C(N)=S)c2=O)cc1 returned Sfp PPTase inh 40µM*, PLK1 PBD block inconclusive, JMJD2A Tudor -27%, BAZ2B block -11%, HP1b chromo inh 8% and G9a inh 45µM*.
`CC1(C)C(=O)C(c2ccccc2)=C2CN3C(=O)N(CCc4ccccc4)C(=O)C3(Cc3ccccc3)C=C21` (stereo unspecified) gave Sfp PPTase inh 8%.
`N#CC1=C2N=C(N)c3ccccc3N2C2=C(C(=O)CCC2)C1c1ccccc1F` (stereo unspecified) gave Sfp PPTase inh 5%, PLK1 PBD block -6%, JMJD2A Tudor inconclusive, BAZ2B block inconclusive, HP1b chromo inh -11% and G9a inh -39%.
For Cc1ccc(Cn2c(CO)cnc2SCC(=O)NCc2ccccc2Cl)cc1 the results were JMJD2A Tudor -28%, BAZ2B block inconclusive, HP1b chromo inh 0%[57 µM] and G9a inh -29%[59 µM].
`CC(=O)NC(CC(=O)Nc1ccc2c(c1)OCCO2)c1ccccc1` (stereo unspecified) gave Sfp PPTase inh 16%, PLK1 PBD block -6%, JMJD2A Tudor -8%, BAZ2B block 0%, HP1b chromo inh 12% and G9a inh inconclusive.
`Cc1ccc(CNCc2c(C(=O)O)c(C)n(Cc3ccc(C)cc3)c2C)cc1` gave JMJD2A Tudor -28%, BAZ2B block -31%, HP1b chromo inh 19% and G9a inh 0%[59 µM].
`OC1CCCN(CC(O)c2ccccc2)C1` (stereo unspecified) gave Sfp PPTase inh inconclusive, PLK1 PBD block -14%, JMJD2A Tudor 40µM*, BAZ2B block 50µM*, HP1b chromo inh 5% and G9a inh 3.2µM*.
`Cn1c(=O)c2c(-c3ccccc3F)c3c(nc2n(C)c1=O)-c1ccccc1C3O` (stereo unspecified) gave Sfp PPTase inh 13%, PLK1 PBD block -13%, JMJD2A Tudor -11%, BAZ2B block -3%, HP1b chromo inh 9% and G9a inh 10µM*.
C=CCC(C(=O)NC(C)c1ccccc1)C(=O)NC(C)c1ccccc1 (stereo unspecified) was read as Sfp PPTase inh -1%, PLK1 PBD block 27µM*, JMJD2A Tudor -34%, BAZ2B block -2%, HP1b chromo inh -5% and G9a inh 33%[0.501 µM].
Screening CC(c1ccccc1)N1CCC(CNC(=S)Nc2cccc(Cl)c2)C1 (stereo unspecified) returned Sfp PPTase inh 4%, PLK1 PBD block -7%, JMJD2A Tudor -26%, BAZ2B block -13%, HP1b chromo inh 19% and G9a inh -51%.
For CC(=O)Nc1ccc(NC2=C(Cl)C(=O)c3ccccc3C2=O)cc1 the results were Sfp PPTase inh -4%, PLK1 PBD block -7%, JMJD2A Tudor -10%, BAZ2B block -5%, HP1b chromo inh 14% and G9a inh -90%.
Cc1ccc(S(=O)(=O)NCC(=O)OCC(=O)N(C)C2CCCCC2)cc1 was read as PLK1 PBD block 1%, JMJD2A Tudor 2%, BAZ2B block 6%, HP1b chromo inh 53% and G9a inh 20%[12.7 µM].
COc1ccc(CC(=O)Nc2sc3c(c2C(=O)Nc2cccc(Cl)c2)CCCCC3)cc1 was read as JMJD2A Tudor -20%, BAZ2B block -2%, HP1b chromo inh 2% and G9a inh -1%[59 µM].
